Rtt109 Vps75: inhibitors of C. albicans Rtt109/Vps75 HAT, primary screen, biochemical, ThioGlo CoA-SH fluorescence, plate reader | Histone acetyltransferase RTT109 (Candida albicans (strain SC5314 / ATCC MYA-2876)), … | purified Rtt109/Vps75, 4 h | inhibition, % at 34.9 µM | hit rate 0.16% among 330,000;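 active means inhibition of at least 50% in every replicate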
Target sequence (Q5AAJ8 whole entry, looked up): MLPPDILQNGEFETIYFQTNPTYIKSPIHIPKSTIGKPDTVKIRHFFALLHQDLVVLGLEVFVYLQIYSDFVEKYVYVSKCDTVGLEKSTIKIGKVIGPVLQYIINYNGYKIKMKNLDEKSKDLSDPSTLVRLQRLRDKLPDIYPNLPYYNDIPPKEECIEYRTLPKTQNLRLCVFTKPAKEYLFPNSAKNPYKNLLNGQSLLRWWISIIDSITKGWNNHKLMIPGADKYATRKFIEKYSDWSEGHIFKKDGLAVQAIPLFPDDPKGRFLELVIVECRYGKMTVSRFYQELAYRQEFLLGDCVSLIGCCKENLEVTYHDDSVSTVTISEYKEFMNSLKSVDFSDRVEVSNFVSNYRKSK
dFosB activator: activators of delta FosB homodimer, primary screen, biochemical, fluorescence polarization, TAMRA-CDK5 oligo, single point | purified delta FosB; percent of positive-control signal above neutral wells | activation, % at 25 µM | hit rate 0.99% among 340,000;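 active means mean activation above about 17%, with every replicate also reaching it, limit read from the data, passing the limit was not always enough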
Dyrk1A ADPGlo: rat Dyrk1A kinase inhibitors, primary screen, biochemical, single point, plate reader; Dual specificity tyrosine-phosphorylation-regulated kinase 1A (Rattus norvegicus), Q63470; ADP-Glo luminescence, NFATc1 peptide; inhibition, % at 12.5 µM; hit rate 0.43% among 310,000; in the data active means inhibition above about 50%
esBAF inh: Bmi1 luciferase reporter increase in mESCs, primary screen, esBAF inhibitor project, mouse ES cells, Bmi1 luciferase knock-in, single point; 24 h; 100% = twice the neutral-well signal; reporter increase, % at 12.5 µM; hit rate 2% among 350,000; AID 602393, 2012; in the data active means activation above about 40%;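 further: a rise in the Bmi1 reporter signal indicates esBAF inhibition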
SMARCA2 act: SMARCA2 (BRM) function activators, primary screen, cell-based, luminescence, high throughput. hit rate 1% among 370,000. MG213 cells, MMTV-luciferase reporter, dexamethasone, overnight. AID 652017, 2013. activation, % at 9.1 µM; in the data active means activation above about 7.8%
CDK5 inh: inhibitors of human CDK5/p35 kinase, primary screen, biochemical, single concentration | Recombinant CDK5/p35, ADP-Glo luminescence, 60 min | inhibition, % at 10 µM | hit rate 0.01% among 330,000;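 active means highest replicate inhibition of at least 50% and at least 75% of replicates reaching 50%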
Ring1 derepress: Ring1 mRNA increase in mouse ESCs, confirmation, esBAF inhibitor project, cell-based, mouse ESC, RT-qPCR, cherry-pick; shares compounds with esBAF inh; mouse ESC E14, Ring1 mRNA RT-qPCR fold change; fold change at 33 µM; 550 tested, under 10 active; AID 743176, 2013;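 active means Ring1 gene expression raised more than 2-fold over untreated cells in both replicates at either tested dose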;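 further: Ring1 transcript normalised to actin housekeeping signal by TaqMan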
Fgf4 repress: Fgf4 mRNA decrease in mouse ESCs, confirmation, esBAF inhibitor project, cell-based, mouse ESC, RT-qPCR, cherry-pick; hit rate 4% among 550; mouse ESC E14, Fgf4 mRNA qPCR fold change; hits give low values; Fgf4 expression fold change at 33 µM; shares compounds with esBAF inh; AID 743177, 2013;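 active means Fgf4 expression under 0.8 fold of control in both repeat measurements at one or both tested doses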;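 further: Fgf4 transcript normalised to actin in duplex TaqMan qPCR; cells exposed to compound for 24 h before lysis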
esBAF Bmi1 qPCR: esBAF inhibition via Bmi1 de-repression, confirmation, cell-based, RT-qPCR, mouse ESC, single point, cherry-pick; mouse ESE14 ES cells, Bmi1 mRNA qPCR fold; hits give high values; shares compounds with esBAF inh; fold change at 33 µM; 550 tested, under 10 active;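 active means Bmi1 expression fold change above 6 at either tested concentration, seen in replicate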;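 further: higher fold means more Bmi1 de-repression and stronger esBAF inhibition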
A549 tox SP: A549 cell cytotoxicity, cytotoxicity control, plate reader, single point, cherry-pick; shares compounds with esBAF inh; cell viability change % (negative = cytotoxic), % at 25 µM, hits read low; 550 tested, under 10 active; AID 743188, 2013; call rule not given here
HepG2 tox SP: HepG2 cell cytotoxicity, cytotoxicity control, plate reader, single point, cherry-pick; shares compounds with esBAF inh; hits give low values; activity change, negative = inhibition, % at 25 µM; hit rate 4% among 550; in the data active means activity change below about -50%
HEK293 cytotox SP: HEK293 cell cytotoxicity, cytotoxicity control, plate reader, single point, cherry-pick. shares compounds with esBAF inh. activity change, negative = inhibition, % at 25 µM, hits read low. hit rate 3% among 550; in the data active means activity change below about -38%, passing the limit was not always enough
Large screens that a line does not name were inactive (follow-up assays come after a bar, where shown). Hits are enriched below; roughly 3.2% of the tested compounds scored in any of these assays.

COCC(=O)N(C)C[C@@H]1Oc2ncc(C#CC(C)(C)O)cc2C(=O)N([C@H](C)CO)C[C@H]1C	none (no result: Rtt109 Vps75, dFosB activator, Dyrk1A ADPGlo, SMARCA2 act, CDK5 inh)
C[C@H]1CN([C@@H](C)CO)C(=O)Cc2cc(NC(=O)Cc3ccccc3)ccc2O[C@H]1CN(C)C	none (no result: Rtt109 Vps75, dFosB activator, Dyrk1A ADPGlo, SMARCA2 act, CDK5 inh)
CCn1c(COc2ccc(OC)cc2)nc2ccccc21	esBAF inh 61 | Ring1 derepress inactive | Fgf4 repress inactive | esBAF Bmi1 qPCR inactive | A549 tox SP inactive | HepG2 tox SP inactive | HEK293 cytotox SP inactive
CCn1c(SCc2ccccc2Cl)nc2ccccc21	esBAF inh 57 | Ring1 derepress inactive | Fgf4 repress inactive | esBAF Bmi1 qPCR inactive | A549 tox SP inactive | HepG2 tox SP inactive | HEK293 cytotox SP inactive
COc1ccc(C(=O)Nc2cc3c4c(c2)CC(=O)N4CCC3)c(OC)c1	esBAF inh 67 (no result: SMARCA2 act) | Ring1 derepress inactive | Fgf4 repress inactive | esBAF Bmi1 qPCR inactive | A549 tox SP inactive | HepG2 tox SP inactive | HEK293 cytotox SP inactive
COc1ccccc1C(=O)Oc1ccccc1C(=O)Nc1ccccc1	esBAF inh 69 (no result: Rtt109 Vps75) | Ring1 derepress inactive | Fgf4 repress inactive | esBAF Bmi1 qPCR inactive | A549 tox SP inactive | HepG2 tox SP inactive | HEK293 cytotox SP inactive
Fc1ccccc1-c1nc(NCCCN2CCOCC2)c2ccccc2n1	none (no result: esBAF inh)
Cc1cc(-c2nnco2)c(C)n1-c1ccccc1	esBAF inh 54 | Ring1 derepress inactive | Fgf4 repress inactive | esBAF Bmi1 qPCR inactive | A549 tox SP inactive | HepG2 tox SP inactive | HEK293 cytotox SP inactive
CO[C@@H]1CN(C)C(=O)c2ccc(NS(=O)(=O)c3ccccc3C)cc2OC[C@H](C)N(C)C[C@H]1C	none (no result: Rtt109 Vps75, dFosB activator, Dyrk1A ADPGlo, SMARCA2 act, CDK5 inh)
COc1cccc(/C=N/n2c(N)nc3ccccc32)c1OC	esBAF inh 73 (no result: Rtt109 Vps75) | Ring1 derepress inactive | Fgf4 repress inactive | esBAF Bmi1 qPCR inactive | A549 tox SP inactive | HepG2 tox SP inactive | HEK293 cytotox SP inactive
CCc1c(C)nc(N)c(C#N)c1-c1ccccc1	none
CC(C)c1cc(O)c(-c2ccccc2)c(=O)n1-c1ccc(Cl)cc1	none (no result: Rtt109 Vps75)
COc1cc(Cl)ccc1OCc1cc(C(=O)N(C)Cc2cccc3cnccc23)no1	esBAF inh 71 | Ring1 derepress inactive | Fgf4 repress inactive | esBAF Bmi1 qPCR inactive | A549 tox SP inactive | HepG2 tox SP inactive | HEK293 cytotox SP inactive
C[C@@H]1CN([C@@H](C)CO)C(=O)c2cc(C#CC3(O)CCCC3)cnc2O[C@H]1CN(C)C(=O)Cc1ccncc1	none (no result: Rtt109 Vps75, dFosB activator, Dyrk1A ADPGlo, SMARCA2 act, CDK5 inh)
COc1cccc(NC(=O)c2ccccc2Br)c1	esBAF inh 57 (no result: Dyrk1A ADPGlo) | Ring1 derepress inactive | Fgf4 repress inactive | esBAF Bmi1 qPCR inactive | A549 tox SP inactive | HepG2 tox SP inactive | HEK293 cytotox SP inactive
